Screening data from PubChem BioAssay.
Most compounds without a hit are left out; they make up all but 6.1% or so of the library.
DRD3 antagonist: D3 dopamine receptor (human) antagonism. max response, negative = inhibition, %. D3R cells, DiscoveRx beta-arrestin luminescence, antagonist mode; active compounds read low. 360,000 tested, 2.5% active; in the data active = max response below about -50%; inconclusive = no clear call, values can overlap the other calls; also: % is scaled to controls: 0 for no effect and ±100 for the full control effect
Target sequence (P35462 whole entry, looked up): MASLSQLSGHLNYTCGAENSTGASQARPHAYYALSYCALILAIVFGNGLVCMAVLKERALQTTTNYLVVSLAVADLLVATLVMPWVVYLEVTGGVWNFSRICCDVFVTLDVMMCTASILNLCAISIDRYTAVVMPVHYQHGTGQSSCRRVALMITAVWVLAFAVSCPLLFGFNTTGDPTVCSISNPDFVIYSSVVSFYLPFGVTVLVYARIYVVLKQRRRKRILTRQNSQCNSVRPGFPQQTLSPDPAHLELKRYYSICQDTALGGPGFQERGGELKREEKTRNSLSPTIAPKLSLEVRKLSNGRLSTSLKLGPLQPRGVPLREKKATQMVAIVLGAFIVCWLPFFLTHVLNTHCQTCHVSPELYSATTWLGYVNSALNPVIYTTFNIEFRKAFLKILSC
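Cells plated overnight at 1500 cells/well, then exposed to library compounds with dopamine controls for 90 minutes at 37 degrees C. DiscoveRx reagent added for 30–60 minutes at room temperature; luminescence read, quantitative HTS format.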
D3 ag: agonists of human D3 dopamine receptor | 410,000 tested, 0.58% active | P35462 | D3R DiscoveRx beta-arrestin cells, luminescence, 90 min | max activation, %; in the data active = max activation above about 30%; also: 0% is about no effect
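Cells at 1500/well, incubated overnight, then treated with pinned compounds (dopamine as control) for 90 min at 37 degrees C. DiscoveRx reagent added for 30 - 60 minutes at room temperature; luminescence read.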
D1 agonist: human D1 receptor agonism; 360,000 tested, 1% active; activation, % at 2 µM; AID 504660; HEK293 T-REx D1 cells, calcium flux, agonist mode; in the data active = activation above about 30%; also: 0% is about no effect
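Inducible HEK293 T-REx D1 cells, force-coupled to calcium signalling, were plated at 4000 cells/well with tetracycline and held overnight at 30 C. After no-wash calcium dye loading, compound-evoked calcium rise over 180 s flagged agonists.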
D1 antag: blocks dopamine activation of the human D1 receptor | P21728 | HEK293 TREx D1 cells, calcium flux, dopamine EC80; active compounds read low | activity change, negative = inhibition, % at 10 µM | 360,000 tested, 3.2% active | AID 504652; in the data active = activity change below about -30%; also: % is scaled to controls: 0 for no effect and ±100 for the full control effect
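Tetracycline-induced HEK293 Trex D1 cells, force-coupled to calcium, dye-loaded; compounds added and read 180 s, then EC80 dopamine added and calcium flux tracked kinetically another 180 s.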
D1 PAM: human D1 dopamine receptor positive modulation; P21728; HEK293 TREx D1 cells, calcium flux, dopamine EC20 potentiation; potentiation, % at 10 µM; 360,000 tested, 0.036% active; AID 504651; in the data active = potentiation above about 30%; also: 0% is about no effect
* = called active by the depositor; ? = inconclusive; / = no result given; ! = repeats disagree.

SMILES	DRD3 antagonist	D3 ag	D1 agonist	D1 antag	D1 PAM
CCN(CC)S(=O)(=O)c1ccc(C(=O)Nc2nnc(C(C)C)s2)cc1	-69*	-3	2	-40*	-12
Cc1ccc(Sc2ccc(N3CCCC(C(=O)Nc4ccc(F)cc4)C3)nn2)cc1 (stereo unspecified)	/	-2	-1	-6	1
O=C(CC(c1ccccc1)c1ccccc1)Nc1ncn[nH]1	14	-2	1	-36*	-5
COc1ccc(/C=N/NC(=O)CSc2ccccn2)cc1OC	-4	-9	1	-32*	-8
O=C(CSc1nc2c([nH]c3ccccc32)c(=O)n1-c1ccccc1)Nc1cccc(C(F)(F)F)c1	/	-8	1	-8	-3
COC(=O)C1=C(C(=O)c2ccccc2)C(c2ccc(O)c(OC)c2)n2nnnc2N1 (stereo unspecified)	-19	-15	-1	/	0
CCOC(=O)c1cc(S(=O)(=O)N2CCN(c3ccc(F)cc3)CC2)[nH]n1	/	15	9	-1	-2
O=C(c1ccc(Cl)cc1)C1CCCN(Cc2cnn(-c3ccccc3)c2)C1 (stereo unspecified)	-71*	-13	1	15	1
CCCCOC(=O)c1ccc(NC(=S)NC(=O)c2c(Cl)cnn2CC)cc1	-11	-1	6	7	0
COc1ccc(OCCCC(=O)N2CCCc3ccccc32)cc1	21	1	4	-34*	-8
CC(C)COc1ccc(C(=O)N2CCC(c3nc4ccccc4s3)CC2)cc1	/	-5	6	-1	-2
COc1ccc(/C=C/C(=O)OCC(=O)c2ccccc2F)cc1	6	-3	/	/	/
CCn1c(NCc2ccc3c(c2)OCO3)nc2ccccc21	-17	-1	6	-2	-6
CC(=O)Nc1ccc(S(=O)(=O)N2CCC(C(=O)Nc3nccs3)CC2)cc1	8	3	0	-39*	-5
Cc1cc(-c2ccccc2)nc2cc(C(=O)Nc3cc(C(F)(F)F)ccc3Cl)nn12	/	0	-1	2	0
CC1CCCC(C)N1S(=O)(=O)c1ccc(Cl)cc1 (stereo unspecified)	16	1	2	3	-1
COc1cc(-c2cc(C(=O)O)c3c(OC)c(OC)c(OC)cc3n2)ccc1O	14	-3	1	-50*	-8
COc1ccccc1NC(=O)NCCCN1CCN(c2cccc(Cl)c2)CC1	-108*	1	10	-69*	-5
CC(C)CNc1cc(NC2CCCCC2)c2c3c(onc13)-c1ccccc1C2=O	/	-5	1	-5	3
COc1ccccc1OC(C)C(=O)Nc1cccc(-c2nc3ccccc3o2)c1 (stereo unspecified)	/	3	32*	-8	-1
COc1ccc(CNCC(O)COc2ccc3[nH]c(=O)ccc3c2)cc1OC (stereo unspecified)	/	2	/	/	/
CC(=O)NC(C)c1cc(Cl)c2cccnc2c1O (stereo unspecified)	/	/	4	9	-3
COc1ccc(Br)cc1CN1CCCC(C(=O)N2CCCCCC2)C1 (stereo unspecified)	?	-17	5	-34*	-6
CC(C)Sc1ncc(Cl)c(C(=O)Nc2ccc(S(=O)(=O)N3CCCCC3C)cc2)n1 (stereo unspecified)	/	1	2	0	-2
Cc1ccccc1NC(=S)NC(=O)c1cc(-c2ccccc2)nc2ccccc12	0	-12	4	9	-1
SMILES	DRD3 antagonist	D3 ag	D1 agonist	D1 antag	D1 PAM
CCCN(CCC)CCCOC(=O)c1ccc(Cl)cc1Cl	-69*	-30	7	3	-7
COc1ccc(N2CCN(C(=O)C3CCCN(S(=O)(=O)c4ccc5c(c4)CCCN5C(C)=O)C3)CC2)cc1 (stereo unspecified)	/	21	1	-24	-2
COc1ccc(CCC(=O)NCc2ccc3c(c2)CCN3C(=O)c2ccc(Cl)cc2)cc1	/	-12	-1	-35*	-1
CC(c1nc2ccccc2o1)N1C(=O)c2ccccc2C1=O (stereo unspecified)	-53*	12	0	-6	-3
CCCCC(=O)Nc1cccc(NC(=O)c2ccccc2Br)c1	-61*	1	0	0	-10
COc1ccc(N(C(C)C(=O)NN=C2CCCC2)S(C)(=O)=O)cc1 (stereo unspecified)	4	1	2	6	6
CCC(=O)NNc1nc2c(F)cc(F)cc2s1	23	2	4	-35*	-2
COC(=O)c1scc(C)c1NC(=O)C1CCCCC1	6	-1	2	-44*	4
CCCCNS(=O)(=O)CCNCc1ccco1	-9	43*	/	/	/
C=CCc1ccccc1OCCNCc1ccccc1	-88*	-14	12	-50*	-17
CC1CCCCN1S(=O)(=O)c1ccc(C(=O)N(CCCN(C)C)c2nc3ccc(Br)cc3s2)cc1 (stereo unspecified)	-15	-12	30	-32*	0
COC(=O)CC(=O)Cc1nc(N)nc(Nc2ccc(C)c(C)c2)n1	7	7	1	-50*	-9
CCNC(=S)Nc1cc(OC)c(NC(=O)c2ccco2)cc1OC	7	7	2	-5	0
CN1CCN(C(=O)CCCN2C(=O)/C(=C/c3ccc(Cl)cc3)SC2=S)CC1	0	-6	10	-61*	-13
Cc1cc(C(=O)NCCN2CCN(c3cccc(Cl)c3)CC2)n(-c2ccccc2)n1	?	-3	3	-21	-1
CCOC(=O)C1(CC2CCCCO2)CCN(Cc2ccc(OC)cc2F)CC1 (stereo unspecified)	-67*	-12	2	-3	0
COc1ccc(S(=O)(=O)N2c3ccccc3OCC2C(C)(C)C)cc1 (stereo unspecified)	5	11	4	-63*	-8
COC(=O)c1sccc1NC(=S)N(C)C1CCCCC1	20	2	0	6	-7
Brc1ccc(CNc2nc3ccccc3n2CCN2CCCCC2)cc1	?	-22	6	-19	-6
CCOC(=O)N1CCN(C2=C(NS(=O)(=O)c3ccc(C)cc3)C(=O)c3ccccc3C2=O)CC1	?	-5	3	-11	1
Cc1cc(Oc2ccccc2)nc(SCC(N)=O)n1	-78*	-5	1	15	-4
CCOC(=O)Cc1csc(NC(=O)Nc2cccc(Cl)c2)n1	-1	-4	15	-42*	-14
O=S(=O)(c1ccc(-c2ccccc2)cc1)N1CCCCC1	-15	-3	0	-35*	-3
CCCCc1ccc(-n2nc3cc(Cl)c(NC(=O)c4ccc(OC)cc4)cc3n2)cc1	/	1	0	2	-2
Cc1cc(C(=O)CN2C(=O)NC(C)(c3cc(F)ccc3F)C2=O)c(C)n1C1CC1 (stereo unspecified)	7	5	/	/	/
O=c1c(-c2ccccc2)c(-c2ccccc2)oc2cc(O)cc(O)c12	2	10	40*	53	-1
